This is a sample that favours compounds with a hit; in the whole collection about 7.3% have one here.
Gal4-VP16 FLuc = VP16 counterscreen qHTS for inhibitors of ROR gamma transcriptional activity; Drosophila S2 Gal4-VP16 UAS-luciferase, luminescence, 20 h; Potency, µM (doses to about 53.6 µM), usual class: inhibitors; actives 3.5% (n = 310,000);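 note: Gal4-VP16 expression switched on by copper sulfate through the metallothionein promoter; nearly all actives have a fitted effect of over 50% in size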
RORgamma inh = qHTS for inhibitors of ROR gamma transcriptional activity. Nuclear receptor ROR-gamma (Mus musculus), P51450. Drosophila S2 Gal4-RORgamma UAS-luciferase reporter, 20 h. Potency, µM (titrated, usually from 53.6 µM), most hits filed as inhibitors. actives 5.4% (n = 310,000). AID 2551, 2010; note: nearly all actives have a fitted effect of over 60% in size
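Read-out: Photinus luciferase luminescence; inhibitors lower reporter signal. Insect Schneider cells with Gal4-ROR gamma fusion under metallothionein promoter, UAS reporter; 700 uM final copper sulfate induction, 20 hr, ambient temperature.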
Tau fluor counter = Counterscreen qHTS for Inhibitors of Tau Fibril Formation, Fluorescence Polarization; tau K18 P301L Alexa594 fluorescence, heparin fibrillization; Potency, µM (top dose mostly 57.7 µM); actives 0.93% (n = 280,000); AID 1463, 2008; note: nearly all actives have a fitted effect of over 55% in size
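Human tau K18 P301L (15 uM unlabeled, 0.24 uM Alexa 594-labeled) in 100 mM sodium acetate pH 7 with 20 uM heparin, 6 hr at 37 C. ThT 30 uM added, 1 hr ambient; Alexa 594 FP and total fluorescence read at 555/632 nm.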
Tau fibril ThT = qHTS for Inhibitors of Tau Fibril Formation, Thioflavin T Binding | recombinant tau K18 P301L (four-repeat tau fragment), heparin-induced fibrillization, ThT fluorescence | Potency, µM (titrated, usually from 57.4 µM), usual class: inhibitors | actives 2.1% (n = 270,000) | AID 1460, 2008; note: nearly all actives have a fitted effect of over 55% in size
Target sequence (P10636 561-689 P618L limits assumed): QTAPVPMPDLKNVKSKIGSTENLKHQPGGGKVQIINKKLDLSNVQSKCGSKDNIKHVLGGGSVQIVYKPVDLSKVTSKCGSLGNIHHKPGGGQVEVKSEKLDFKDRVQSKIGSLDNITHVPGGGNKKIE
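Tau K18 P301L fragment (15 uM unlabeled plus 0.24 uM Alexa 594-labeled) in 100 mM sodium acetate pH 7 with compound, fibrillization induced by 20 uM heparin for 6 hr at 37 C. Thioflavin T (30 uM) added, fluorescence read after 1 hr (ex 450, em 510 nm).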
Tau FP inhib = qHTS for Inhibitors of Tau Fibril Formation, Fluorescence Polarization | Microtubule-associated protein tau (Homo sapiens), P10636 | K18 P301L tau heparin fibrillization, Alexa594 FP, 6 h | actives 0.39% (n = 280,000) | Potency, µM (top dose mostly 57.7 µM), usual class: inhibitors; note: nearly all actives have a fitted effect of over 55% in size
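Read-out: fluorescence polarization of Alexa 594-labeled tau (0.24 uM), 555 nm excitation, 632 nm emission. Mixtures held 15 uM unlabeled K18 P301L, compound and 20 uM heparin, pH 7 acetate buffer, incubated 6 hr at 37 C.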
Of the large screens only hits and unclear results are named; the others gave an inactive call; [ ] = dose if it differs, or a comment. Calls come from the whole dose curve; as a rule, active = well fitted curve in the direction sought with a large enough effect; inconclusive = small, poorly fitted or top-dose-only effect, or another doubt; inactive = no such curve, though single readings can be large; an effect the other way counts as inactive or inconclusive.

CCOC(=O)c1ccc(NC(=O)NCc2ccccn2)cc1	none (no result: Tau fluor counter, Tau fibril ThT, Tau FP inhib)
C/C(=N\Nc1nc(-c2ccccc2O)nc2ccccc12)c1ccccc1	Gal4-VP16 FLuc inconclusive, RORgamma inh 4.47µM, Tau fluor counter inconclusive
COCCN(CCOC)S(=O)(=O)c1ccc(C(=O)Nc2ccncc2)cc1	none (no result: Tau fluor counter, Tau fibril ThT, Tau FP inhib)
NC(=S)N=Nc1c(O)[nH]c2ccc(F)cc12	Gal4-VP16 FLuc inconclusive, RORgamma inh 4.5µM, Tau fibril ThT inconclusive
COC(=O)/C=C/c1cccc(N(Cc2ccc(-c3ccc(N(C)C)cc3)cc2)C(=O)C2CCCCC2)c1	none (no result: Tau fluor counter, Tau fibril ThT, Tau FP inhib)
C=CCn1c(-c2cccc(OCC)c2)n[nH]c1=S	Gal4-VP16 FLuc 18µM, RORgamma inh 5µM, Tau fibril ThT inconclusive
COc1ccc(C(=O)NC(=S)N2CC(C)OC(C)C2)cc1OC (configuration not stated)	Gal4-VP16 FLuc inconclusive, RORgamma inh 7.94µM
CCN(CC)C(=O)Cn1cc(C(=O)C(=O)N2CCN(c3ccc([N+](=O)[O-])cc3)CC2)c2ccccc21	RORgamma inh inconclusive (no result: Tau fluor counter, Tau fibril ThT, Tau FP inhib)
CCOC(=O)Cc1csc(NC(=O)c2cc(=O)c3ccccc3o2)n1	RORgamma inh inconclusive, Tau fibril ThT inconclusive
O=c1c2c(-c3ccccc3)csc2ncn1/N=C/c1cccc([N+](=O)[O-])c1O	RORgamma inh 20µM, Tau fibril ThT 14µM
CCOc1ccccc1CNC(=O)Cn1ccc2cc(S(=O)(=O)N3CCCC3)ccc21	none (no result: Tau fluor counter, Tau fibril ThT, Tau FP inhib)
COc1ccccc1-c1nnc(NC(=O)c2ccc(S(=O)(=O)N3CCOCC3)cc2)o1	Gal4-VP16 FLuc 0.631µM, RORgamma inh 0.708µM (no result: Tau fluor counter, Tau fibril ThT, Tau FP inhib)
COc1cc(/C=C/c2ccc3cccc(OC)c3n2)c(O)c([N+](=O)[O-])c1	Tau fluor counter inconclusive, Tau fibril ThT 1µM
CC(=O)N1N=C(c2ccc([N+](=O)[O-])cc2)CC1c1ccccc1Cl (configuration not stated)	none (no result: Tau fluor counter, Tau fibril ThT, Tau FP inhib)
Nc1nc2[nH]c(=O)[nH]c2c(=O)[nH]1	Tau FP inhib inconclusive
CC(C)CC1NC(=O)C(CCCN)NC(=O)C(C(C)C)NC(=O)C2CCCN2C(=O)C(Cc2ccccc2)NC(=O)C(CC(C)C)NC(=O)C(CCCN)NC(=O)C(C(C)C)NC(=O)C2CCCN2C(=O)C(Cc2ccccc2)NC1=O (configuration not stated)	Gal4-VP16 FLuc 0.28µM, RORgamma inh 0.089µM
CC(C)CC(=O)NC(=S)Nc1ccc(N2CCCC2)c(Cl)c1	Gal4-VP16 FLuc 2.82µM, RORgamma inh 0.398µM
COC(=O)c1sccc1NC(=S)Nc1cc(C)ccc1OC	Gal4-VP16 FLuc 16µM, RORgamma inh 8.9µM
Cc1cccc(C)c1NC(=O)c1c(-c2ccccc2)noc1C	RORgamma inh 10µM
Cc1cccc(N2CCN(C(=O)CSCc3c(C)noc3C)CC2)c1C	Gal4-VP16 FLuc 10µM, RORgamma inh inconclusive, Tau fibril ThT inconclusive
O=[N+]([O-])c1ccc(O)c(N=Cc2sc3ccccc3c2O)c1	Gal4-VP16 FLuc inconclusive, RORgamma inh inconclusive, Tau fluor counter inconclusive, Tau fibril ThT 4.5µM
Cc1ccc(NC(=O)c2nc(S(=O)(=O)Cc3ccccc3)ncc2Cl)cc1	Gal4-VP16 FLuc 2.24µM, RORgamma inh inconclusive (no result: Tau fluor counter, Tau fibril ThT, Tau FP inhib)
O=C(Nc1ccccc1)c1nc[nH]c1C(=O)O	none (no result: Gal4-VP16 FLuc, RORgamma inh)
COc1cc(NC(C)=O)c2ncccc2c1NC(C)=O	none
COc1cccc(CN2CCN(Cc3cccc4c3OCO4)CC2CCO)c1 (configuration not stated)	Gal4-VP16 FLuc 7.94µM, RORgamma inh 7.08µM
COc1ccc(-c2cc(C(=O)Nc3ccc(S(=O)(=O)Nc4ncccn4)cc3)c3ccccc3n2)cc1	none
Clc1ccc(CNc2ccc(CNc3ncn[nH]3)cc2)cc1	Tau fluor counter inconclusive

Source: PubChem
